Source: PubChem
USP30 inh – human USP30 deubiquitinase inhibition; inhibition, % at 25 µM; Q70CQ3; actives 5.3% (n = 47,000); AID 1645860; purified USP30, Ub-rhodamine cleavage fluorescence
Target sequence (Q70CQ3 whole entry, looked up): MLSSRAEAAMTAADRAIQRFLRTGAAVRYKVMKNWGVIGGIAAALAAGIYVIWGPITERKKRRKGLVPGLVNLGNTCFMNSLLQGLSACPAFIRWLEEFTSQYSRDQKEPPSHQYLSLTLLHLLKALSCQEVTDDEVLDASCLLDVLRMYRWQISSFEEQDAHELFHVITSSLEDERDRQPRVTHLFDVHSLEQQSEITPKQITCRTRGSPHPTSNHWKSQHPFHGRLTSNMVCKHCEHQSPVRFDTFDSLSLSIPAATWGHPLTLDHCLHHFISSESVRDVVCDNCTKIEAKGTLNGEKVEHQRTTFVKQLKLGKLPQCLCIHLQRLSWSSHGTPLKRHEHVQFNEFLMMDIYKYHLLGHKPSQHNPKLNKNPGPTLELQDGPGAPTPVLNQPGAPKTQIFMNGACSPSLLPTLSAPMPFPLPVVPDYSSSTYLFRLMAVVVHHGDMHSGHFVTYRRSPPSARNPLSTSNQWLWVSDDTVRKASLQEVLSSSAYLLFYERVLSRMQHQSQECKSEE
USP8 inh – blocks human USP8 ubiquitin-rhodamine cleavage; P40818; purified USP8, Ub-rhodamine cleavage fluorescence, 30 min; inhibition, % at 20 µM; actives 4.2% (n = 47,000)
USP17 block – human USP17-like deubiquitinase inhibition; purified USP17, Ub-rhodamine cleavage fluorescence, 3 h; inhibition, % at 50 µM; actives 6.5% (n = 47,000); AID 1645855
The depositor's hits bear a star. Hits are enriched below; roughly 12% of the tested compounds scored in any of these assays. Rule as the data show it: active = inhibition above about 30%; inactive = the rest.

Results for Cc1cccc(C(=O)NC(Cc2ccccc2)c2nc3ccccc3n2C)c1 (stereo unspecified) ?
USP30 inh: 45*; USP8 inh: 16

How did COc1cccc(C(=O)N2CC[C@@H]3NS(=O)(=O)c4ccccc4O[C@H]3CC2)c1 do in these assays?
USP30 inh: 6; USP8 inh: -3; USP17 block: -14

Results for CCCc1cc(N2CCCCC2)n2nc(-c3cccnc3)nc2n1 ?
USP30 inh: 31*; USP8 inh: 2; USP17 block: 10

How did Cc1ccc(NC(=O)c2cc(-c3cccnc3)n(-c3ccccc3)n2)nc1 do in these assays?
USP30 inh: 51*; USP8 inh: 17; USP17 block: 32*

Results for COc1cccc(CNC(=O)COc2ccccc2-c2nnc(-c3ccccc3)o2)c1 ?
USP30 inh: 14; USP8 inh: -3; USP17 block: 0

How did CCCCCC1OC(=O)c2c(C)cccc2Oc2ccc(O)c(C=O)c2/C=C/C1O (stereo unspecified) do in these assays?
USP30 inh: 73*; USP8 inh: 14; USP17 block: 81*

Results for COCCN1C(=O)c2ccccc2C(C(=O)Nc2ccccc2C(=O)OC)C1c1cccs1 (stereo unspecified) ?
USP30 inh: 1; USP8 inh: -3; USP17 block: 6

Results for CCN1CCCn2cc(S(=O)(=O)Nc3cccc(C)c3)cc2C1=O ?
USP30 inh: -7; USP8 inh: -16; USP17 block: -19

How did Cc1noc(-c2cccc(OCC(=O)Nc3cccnc3)c2)n1 do in these assays?
USP30 inh: 18; USP8 inh: -4; USP17 block: 2

How did O=S1(=O)NC(=NCCc2ccc(Cl)cc2Cl)c2ccccc21 do in these assays?
USP30 inh: 22; USP8 inh: 19; USP17 block: 58*

What do the screens show for `Fc1ccc(-c2nn(-c3ccc(F)cc3)c3c2cnc2cc4c(cc23)OCO4)cc1`?
USP8 inh: 0; USP17 block: 11

Results for CCOc1ccccc1NC(=O)Cn1c(=O)n(CCC(=O)NCCc2ccc(OC)c(OC)c2)c(=O)c2ccccc21 ?
USP30 inh: 20; USP8 inh: 22; USP17 block: 14

How did COc1cc(OC)cc(-c2nc(-c3nnn(Cc4ccccc4)c3C)no2)c1 do in these assays?
USP30 inh: 6; USP8 inh: 5; USP17 block: 5

How did O=C(CCCn1c(=O)[nH]c2ccccc2c1=O)N1CCC(O)(c2ccc(Cl)cc2)CC1 do in these assays?
USP30 inh: 0; USP8 inh: -10; USP17 block: -5

What do the screens show for `CN(C)c1ccc(C2NC3=NCN(Cc4ccccn4)CN3c3nc4ccccc4n32)cc1` (stereo unspecified)?
USP30 inh: 5; USP8 inh: -2; USP17 block: -1

How did CS(=O)(=O)N1CCN(c2ccccc2NC(=O)COc2ccc(Br)cc2)CC1 do in these assays?
USP8 inh: 92*; USP17 block: 93*

How did Cc1ccc2cc(NC(=O)CC(CC(=O)O)c3ccccc3)ccc2n1 (stereo unspecified) do in these assays?
USP8 inh: 6; USP17 block: 53*

Results for COc1ccc(C(=O)OC[C@@H]2CCCN3CCCC[C@H]23)cc1 ?
USP30 inh: -5; USP8 inh: 0; USP17 block: 3

What do the screens show for `Cn1c(=O)n(Cc2cccc(Cl)c2)c(=O)c2cnc(-c3ccncc3)nc21`?
USP30 inh: -498; USP8 inh: -65; USP17 block: -141

Results for COc1cnc(CSc2ccccc2)cc1OCC(=O)Nc1ccc(F)cc1F ?
USP30 inh: 36*; USP8 inh: -3; USP17 block: 34*

Results for O=C(Nc1ccccc1)N1CCCN(c2nc3ccc(Cl)cc3s2)CC1 ?
USP30 inh: -18; USP8 inh: 0; USP17 block: -6

Results for O=C(Nc1cccc(Cl)c1)N1CCN(c2cc(C(F)(F)F)ccn2)CC1 ?
USP30 inh: 26; USP8 inh: 3; USP17 block: 59*

What do the screens show for `Cc1ccc(NC(=O)c2cnc3c(c2)c(=O)n(C)c(=O)n3C)cc1`?
USP30 inh: 19; USP8 inh: 1; USP17 block: 62*

How did O=c1ccc(-c2noc(CCc3c[nH]c4ccccc34)n2)c[nH]1 do in these assays?
USP30 inh: -93; USP8 inh: -7; USP17 block: -28

Results for CC(C)c1ccc(CNc2nc3nc(CN4CCCC4)cc(=O)n3[nH]2)cc1 ?
USP30 inh: -9; USP8 inh: -152; USP17 block: -27

How did CC(C)N(Cc1nnc(-c2ccccc2)o1)C(=O)c1cccc(C#N)c1 do in these assays?
USP30 inh: -15; USP8 inh: 4; USP17 block: -6

How did COc1ccc(S(=O)(=O)N2CCC[C@@H](Cn3nnc(-c4ccncc4)n3)C2)cc1F do in these assays?
USP30 inh: 4; USP8 inh: 1; USP17 block: -5

How did COc1ccc(CN2C(=O)CCSc3ccc(Cl)cc32)cc1 do in these assays?
USP30 inh: 7; USP8 inh: 4; USP17 block: 10

Results for Cc1sc(NC(=O)CN2CCCCC2)nc1-c1ccc2c(c1)CCN2C(=O)C1CCCCC1 ?
USP30 inh: -21; USP8 inh: -1; USP17 block: 15

What do the screens show for `Cc1ccc(OCC2Cn3c(nc4c3c(=O)[nH]c(=O)n4C)O2)cc1C` (stereo unspecified)?
USP8 inh: 1; USP17 block: 66*

How did O=C1C(=O)N(c2nc3ccc(F)cc3s2)C(c2ccc(F)cc2)/C1=C(\O)c1ccc(F)cc1 (stereo unspecified) do in these assays?
USP30 inh: -110; USP8 inh: -40; USP17 block: -80

How did COc1cc2c(cc1OC)-c1cc(NCc3cc(OC)c(OC)c(OC)c3)nc(=O)n1CC2 do in these assays?
USP30 inh: -5; USP8 inh: -23

What do the screens show for `CC(C)c1cc(C(=O)NCc2ccccn2)c2ccccc2n1`?
USP30 inh: 2; USP8 inh: 0; USP17 block: -1

What do the screens show for `COc1cccc(C(CNC(=O)CCc2ccccc2)N2CCOCC2)c1` (stereo unspecified)?
USP30 inh: 0; USP8 inh: -1; USP17 block: -5

Results for O=C(CCCc1c[nH]c2ccccc12)N1CCN(C(=O)c2ccc(Cl)cc2Cl)CC1 ?
USP30 inh: 7; USP8 inh: 6; USP17 block: 3

What do the screens show for `O=C(Nc1cccc(F)c1)c1ncoc1-c1ccco1`?
USP30 inh: -20; USP8 inh: 16; USP17 block: 54*

What do the screens show for `CCCCc1ccc(NC(=O)COC(=O)c2cccnc2Nc2cccc(C(F)(F)F)c2)cc1`?
USP30 inh: 3; USP8 inh: 0; USP17 block: 4

Results for O=C(Nc1nc(C(=O)Nc2cccnc2)co1)c1ccccc1 ?
USP30 inh: -19; USP8 inh: -116; USP17 block: -34

What do the screens show for `COCCN1C(=O)c2ccccc2C(C(=O)Nc2ccc(C)cn2)C1c1cccs1` (stereo unspecified)?
USP30 inh: -2; USP8 inh: -1; USP17 block: 4

What do the screens show for `CCOc1ccccc1NC(=O)CNc1cc(C(F)(F)F)ccc1N1CCOCC1`?
USP30 inh: 33*; USP8 inh: 26; USP17 block: 17

Results for O=C(NCc1ccco1)C1CCN(S(=O)(=O)c2cccc3cnccc23)CC1 ?
USP30 inh: -130; USP8 inh: 7; USP17 block: 34*
